Assay results reported in ChEMBL document CHEMBL4513216, “Probing the Open Global Health Chemical Diversity Library for Multistage-Active Starting Points for Next-Generation Antimalarials” (ACS Infect Dis, 2020).
Hit rate of the full screen: of about 69,000 compounds, about 8,600 (12%) showed an effect of 50% or more. The list comes from a sample in which strong results are over-represented; it also holds similar structures and randomly drawn compounds.

The compounds below were run on Plasmodium berghei (assay: Screen against P. berghei liver stage (PbLuc), transformed with Luciferase, at 10uM). Settings: tested at 10 uM.
Assay type: functional, HepG2

SMILES | INHIBITION
c1cncc(CN2CCc3c(nnn3CC3CC3)C2COCC2CC2)c1 (stereo not drawn) | 27.4%
Cc1ccc(N2CCCC3(CCCC(=O)N3)C2)nn1 (stereo not drawn) | 3.88%
Cc1nn(C)c(C)c1-c1cnc(CC2CCNC2)cn1 (stereo not drawn) | -22.3%
Cn1ccc2c(NC(=O)Cn3ncc4c(c3=O)CCCC4)cccc21 | 74.1%
CCOc1ccc(C(=O)N2CCCS2(=O)=O)cc1OC | 11.2%
Cc1cc(C(=O)NC2CCc3nc(C)cn3C2)[nH]n1 (stereo not drawn) | -3.26%
CNS(=O)(=O)c1cc(C)c2[nH]c(=O)cc(C)c2c1 | 56%
CS(=O)(=O)N1CCCC1Cn1cccn1 (stereo not drawn) | 20.8%
CCc1nc(C2CCCN2C(=O)c2csc(NC(C)=O)n2)no1 (stereo not drawn) | -17%
Cn1c(CCNc2nccnc2C#N)nc2cc(Cl)ccc21 | 32.3%
O=C(Nc1cnccn1)[C@@H]1C[C@H]2OCC[C@H]2N(c2ncc(F)cn2)C1 | 0.923%
Cc1nn(-c2ccccc2)cc1C(=O)N1CCCC(n2ccnc2C)C1 (stereo not drawn) | 27.6%
CN1CCOCC2(CCCN(C(=O)c3cn(C)cn3)C2)C1 (stereo not drawn) | -57.7%
N#Cc1cccc(CS(=O)(=O)NCC(O)Cc2ccccc2)c1 (stereo not drawn) | 30.8%
O=C(NC1CCCCC1)N1CCc2onc(COc3cccnc3)c2C1 | 40.4%
N#Cc1cccnc1Nc1ccc(N2CCC(C(N)=O)CC2)cc1 | 45.2%
N#Cc1ccc(C(=O)NCC2(N3CCOCC3)CCCC2)nc1 | 10.8%
Cc1cc(CN(Cc2cccs2)CC2CCCO2)on1 (stereo not drawn) | 19.4%
CC(C)Oc1ccccc1C1CC(=O)Nc2nc(N3CCOCC3)sc21 (stereo not drawn) | -41.2%
COCCNC(=O)CN1CCC(N2CCN(C)C2=O)CC1 | 48.2%
COc1ncccc1CNCc1cnc(N2CCOCC2)nc1 | -65%
CC1(C(=O)N2CCOCC2)CN(C2CCCCC2)CCO1 (stereo not drawn) | 56.8%
COC(=O)N1CCCCC1C(=O)N1CCN(c2cccnc2)CC1 (stereo not drawn) | 82.2%

SMILES | INHIBITION
CN1C(=O)[C@@H]2CC[C@H]1CN(C(=O)c1sccc1S(N)(=O)=O)C2 | 25.9%
CCc1c(C)n(CCOC)c2nc3ccccc3n2c1=O | -7.81%
O=C(C1CCCN(c2nc3ccccc3cc2CO)C1)N1CCCC1 (stereo not drawn) | 61.9%
CN(Cc1csc(-c2cccs2)n1)Cc1ncccc1C(=O)O | 5.91%
CC(=O)c1c(F)cccc1N1CCC(CS(N)(=O)=O)CC1 | 30.1%
CNc1nc(C(=O)N2CCCn3nc(C(=O)N4CCCC4)cc3C2)cs1 | 26.5%
Cn1cc(C2COC3(CCN(C(=O)c4cnccn4)CC3)C2)cn1 (stereo not drawn) | 39.2%
CS(=O)(=O)NCC1CCCN(C(=O)COCc2ccccc2)C1 (stereo not drawn) | 32.6%
O=S(=O)(c1cccs1)N1CCCn2cnc(CN3CCCC3)c2C1 | -11.9%
c1ccc(-c2nnc3sc(CCN4CCCC4)nn23)cc1 | 54.3%
CCOC(=O)C1=NOC(Cc2cc(OC)c3c(c2)OCO3)C1 (stereo not drawn) | 60%
Cn1cnc2c1CCN(CC(O)c1ccc3c(c1)OCCO3)C2 (stereo not drawn) | 42.6%
CN(C)CCCNC(=O)c1cc(-c2ccc3c(c2)CCO3)n[nH]1 | 54.5%
Cc1cc(C(=O)NCC2OCCc3cn(CC4CC4)nc32)c(C)[nH]1 (stereo not drawn) | 26.5%
CSCc1nc(CCNC(=O)c2cnn(C(C)C)c2)cs1 | 33.4%
Nc1cncc(C(=O)N2Cc3ccccc3OC3(CCOCC3)C2)c1 | 22%
CN(CC(=O)NCCc1ccccn1)C(=O)c1cccs1 | 11%
CCN(CC)c1ncc(Cl)c(C(=O)NC2CC2)n1 | 57.3%
CCc1nc(NS(=O)(=O)c2ccc(F)cc2C)no1 | -3.16%
CNc1ncc(CN2CCC(c3nnsc3S(C)(=O)=O)CC2)cn1 | 21.9%
COCc1nc(CNc2cccc(-c3ncon3)c2)cs1 | -42.1%
O=C(COC[C@@]12CCC[C@@H]1CN(C1CCCC1)C2)N1CCCC1 | 34.9%
CCCOCC(=O)N1CCc2nc(NC)nc(C(=O)N3CCCC3)c2C1 | -5.08%

SMILES | INHIBITION
Cc1cccc(CN2CCC(c3nnsc3S(C)(=O)=O)CC2)c1 | 18.9%
CN(C)C(=O)COC[C@@]12CCC[C@@H]1CN(C1CCC1)C2 | 12.7%
CCNC(=O)Cc1ccc(NC(=O)NC(CC)c2ccncc2)cc1 (stereo not drawn) | 4.15%
CCn1ccc2ccc(CN3CCCC3c3nc(C(C)C)no3)cc21 (stereo not drawn) | 61.2%
CC(C)(C)C(=O)N1CCC(COCc2ccccc2)C1 (stereo not drawn) | 11.9%
COc1ccc(-c2nnc(SC(C)C(=O)NCC(C)C)[nH]2)c(OC)c1 (stereo not drawn) | 64%
Cn1cc(CN2CCCC3(CCN(C(=O)c4ccoc4)C3)C2)cn1 (stereo not drawn) | 42.7%
Cc1noc(C)c1CN(Cc1ccccc1)C(C)C | 60.2%
CCS(=O)(=O)NCCN1CCN(C(C#N)c2ccccc2)CC1 (stereo not drawn) | 19.4%
CCn1ncc2c1C(COCC1CC1)N(Cc1c(C)noc1C)CC2 (stereo not drawn) | 47.5%
O=C(c1ccc(CNC2CCSC2)cc1)N1CCCC1 (stereo not drawn) | -4.12%
CN(C)C(=O)[C@@H]1CCO[C@@H]2CCN(Cc3ccc4c(c3)OCO4)C[C@@H]21 | 10.8%
Nc1cc2c(nn1)CCN(C(=O)CCC1CCCCC1)C2 | 62.6%
Cc1noc(-c2cccnc2N(C)Cc2cc(C)on2)n1 | 50.8%
CCN1CC2(CC1=O)CN(C(=O)c1cccs1)CCN(C(=O)N(C)C)C2 (stereo not drawn) | 71%
CC(C)COC(C)C(=O)NCc1ccc(F)cc1 (stereo not drawn) | -27.8%
O=S(=O)(c1cccnc1)N1CCN(Cc2nc(-c3ccco3)cs2)CC1 | 33.4%
CC(C)NC(=O)N1CCc2ncc(CN3CCOCC3)n2CC1 | 21.6%
COC(=O)c1ccc(N2CCN(C(=O)c3ccn(C)c(=O)c3)CC2)cc1 | 54.5%
CCOCC(=O)Nc1nccn1Cc1ccc(Br)cc1 | 45.2%
COc1cccc(N2CCC(CNC(=O)NCc3ccco3)C2)c1 (stereo not drawn) | -51%
O=C(c1cc2c(s1)CCCC2)N1CCc2nc(C3CCCN3)ncc2C1 (stereo not drawn) | 49.6%
